In PubChem BioAssay (NCI):
The panel holds about 83,000 compounds, 20% with a hit somewhere; the sample as a whole holds those more often.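 Cell lines were cultured in 96-well plates, exposed to a single compound concentration, and assessed for percent growth 48 hours later.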 Active and inactive are the calls of the source. How the source made its calls: active means growth percent below 10; inactive means the rest.

Key:
Assay in all cases: NCI-60 one-dose screen, 48 h (100 = growth as untreated, 0 = no growth, -100 = all killed)
Settings in all cases: 10 µM unless noted
SR leukemia = system: SR leukemia
RPMI-8226 leukemia = system: RPMI-8226 leukemia
OVCAR-8 ovarian = system: OVCAR-8 ovarian
OVCAR-5 ovarian = system: OVCAR-5 ovarian
OVCAR-4 ovarian = system: OVCAR-4 ovarian
SK-OV-3 ovarian = system: SK-OV-3 ovarian
IGROV1 ovarian = system: IGROV1 ovarian
OVCAR-3 ovarian = system: OVCAR-3 ovarian
HS 578T breast = system: HS 578T breast
NCI/ADR-RES ovarian = system: NCI/ADR-RES ovarian
T-47D breast = system: T-47D breast
MDA-MB-435 melanoma = system: MDA-MB-435 melanoma
SW-620 colon = system: SW-620 colon
HCT-116 colon = system: HCT-116 colon
HCC-2998 colon = system: HCC-2998 colon
KM12 colon = system: KM12 colon
MCF7 breast = system: MCF7 breast

Measured: growth

Cc1ccc(/C=N/NC(N)=S)s1
inactive: SR leukemia 97.3% | RPMI-8226 leukemia 100% | OVCAR-8 ovarian 107% | OVCAR-5 ovarian 104% | OVCAR-4 ovarian 110% | SK-OV-3 ovarian 111% | IGROV1 ovarian 113% | OVCAR-3 ovarian 105% | HS 578T breast 106% | NCI/ADR-RES ovarian 109% | T-47D breast 100% | MDA-MB-435 melanoma 106% | SW-620 colon 107% | HCT-116 colon 99.5% | HCC-2998 colon 113%

CN(C)CCOC(=O)Nc1ccc(Cc2ccc(NC(=O)OCCN(C)C)cc2)cc1
active: SR leukemia -39.4% [100 µM]
inactive: RPMI-8226 leukemia 16.8% [100 µM] | OVCAR-8 ovarian 98.2% [100 µM] | OVCAR-5 ovarian 85.1% [100 µM] | OVCAR-4 ovarian 94.6% [100 µM] | SK-OV-3 ovarian 137% [100 µM] | IGROV1 ovarian 83.2% [100 µM] | OVCAR-3 ovarian 90.4% [100 µM] | HS 578T breast 73.1% [100 µM] | NCI/ADR-RES ovarian 98.5% [100 µM] | T-47D breast 105% [100 µM] | MDA-MB-435 melanoma 76.4% [100 µM] | SW-620 colon 85.8% [100 µM] | HCT-116 colon 36.5% [100 µM] | HCC-2998 colon 46.2% [100 µM] | KM12 colon 78.8% [100 µM]

O=C(NCCc1ccccc1)/C(=C\c1ccc(Cl)cc1Cl)NC(=O)c1ccccc1
inactive: SR leukemia 87.6% | RPMI-8226 leukemia 92% | OVCAR-8 ovarian 95.3% | OVCAR-5 ovarian 101% | OVCAR-4 ovarian 98.7% | SK-OV-3 ovarian 97.6% | IGROV1 ovarian 96.3% | OVCAR-3 ovarian 94.1% | HS 578T breast 96.4% | NCI/ADR-RES ovarian 91.8% | T-47D breast 98.1% | MDA-MB-435 melanoma 96.6% | SW-620 colon 95.7% | MCF7 breast 91.9% | HCT-116 colon 99.7% | HCC-2998 colon 113%

Cc1ccc2nc(-c3ccc(N=Cc4ccccc4O)cc3)sc2c1
active: HCC-2998 colon -12.3%
inactive: SR leukemia 88.8% | RPMI-8226 leukemia 70.8% | OVCAR-8 ovarian 87.5% | OVCAR-5 ovarian 92.2% | OVCAR-4 ovarian 78.6% | SK-OV-3 ovarian 115% | IGROV1 ovarian 64% | OVCAR-3 ovarian 84.8% | HS 578T breast 102% | NCI/ADR-RES ovarian 77.7% | T-47D breast 69% | MDA-MB-435 melanoma 105% | SW-620 colon 97.8% | MCF7 breast 77.1% | HCT-116 colon 79.2% | KM12 colon 99.2%

CC(=O)NC(CCC(=O)c1ccccc1)C(=O)O (stereo not given)
inactive: SR leukemia 16.6% | RPMI-8226 leukemia 91.4% | OVCAR-8 ovarian 101% | OVCAR-5 ovarian 98.3% | OVCAR-4 ovarian 100% | SK-OV-3 ovarian 87.5% | IGROV1 ovarian 104% | OVCAR-3 ovarian 107% | HS 578T breast 108% | NCI/ADR-RES ovarian 106% | T-47D breast 83.3% | MDA-MB-435 melanoma 99.2% | SW-620 colon 100% | MCF7 breast 89.4% | HCT-116 colon 80.2% | HCC-2998 colon 108% | KM12 colon 103%

CCC(=O)Oc1ccc2ccccc2c1
inactive: SR leukemia 106% | RPMI-8226 leukemia 100% | OVCAR-8 ovarian 100% | OVCAR-5 ovarian 103% | OVCAR-4 ovarian 101% | SK-OV-3 ovarian 98.9% | IGROV1 ovarian 106% | OVCAR-3 ovarian 108% | HS 578T breast 81% | NCI/ADR-RES ovarian 96.8% | T-47D breast 74.9% | MDA-MB-435 melanoma 101% | SW-620 colon 85.7% | MCF7 breast 101% | HCT-116 colon 102% | HCC-2998 colon 88.7% | KM12 colon 99.6%

NC(CO)(CO)c1ccccc1
inactive: SR leukemia 96.7% | RPMI-8226 leukemia 94.2% | OVCAR-8 ovarian 103% | OVCAR-5 ovarian 101% | OVCAR-4 ovarian 104% | SK-OV-3 ovarian 105% | IGROV1 ovarian 104% | OVCAR-3 ovarian 97.5% | HS 578T breast 95.5% | NCI/ADR-RES ovarian 111% | T-47D breast 99.7% | MDA-MB-435 melanoma 98.4% | SW-620 colon 96.9% | MCF7 breast 95.9% | HCT-116 colon 101% | HCC-2998 colon 110% | KM12 colon 94.5%

Cc1ccc(S(=O)(=O)CCCl)cc1
inactive: SR leukemia 90% | RPMI-8226 leukemia 101% | OVCAR-8 ovarian 101% | OVCAR-5 ovarian 101% | OVCAR-4 ovarian 107% | SK-OV-3 ovarian 124% | IGROV1 ovarian 123% | OVCAR-3 ovarian 131% | HS 578T breast 102% | NCI/ADR-RES ovarian 105% | T-47D breast 106% | MDA-MB-435 melanoma 117% | SW-620 colon 110% | MCF7 breast 100% | HCT-116 colon 118% | HCC-2998 colon 104% | KM12 colon 111%

NC(=S)N/N=C/c1ccc(Cl)cc1
inactive: SR leukemia 97.1% | RPMI-8226 leukemia 97.8% | OVCAR-8 ovarian 92.9% | OVCAR-5 ovarian 108% | OVCAR-4 ovarian 97.3% | SK-OV-3 ovarian 118% | IGROV1 ovarian 107% | OVCAR-3 ovarian 116% | HS 578T breast 112% | NCI/ADR-RES ovarian 100% | T-47D breast 86.8% | MDA-MB-435 melanoma 110% | SW-620 colon 113% | MCF7 breast 93.4% | HCT-116 colon 100% | HCC-2998 colon 96.2% | KM12 colon 113%

Nc1cccc2cccc(O)c12
inactive: SR leukemia 58.5% | RPMI-8226 leukemia 85.5% | OVCAR-8 ovarian 86.7% | OVCAR-5 ovarian 103% | OVCAR-4 ovarian 83.1% | SK-OV-3 ovarian 100% | IGROV1 ovarian 76% | OVCAR-3 ovarian 87.1% | HS 578T breast 82.1% | NCI/ADR-RES ovarian 95.5% | T-47D breast 102% | MDA-MB-435 melanoma 108% | SW-620 colon 67.4% | MCF7 breast 79.9% | HCT-116 colon 78.8% | HCC-2998 colon 95.8% | KM12 colon 128%

CCCC(OC(C)=O)c1ccc2c(c1)OCO2 (stereo not given)
inactive: SR leukemia 103% | RPMI-8226 leukemia 107% | OVCAR-8 ovarian 99% | OVCAR-5 ovarian 106% | OVCAR-4 ovarian 110% | SK-OV-3 ovarian 105% | IGROV1 ovarian 104% | OVCAR-3 ovarian 105% | HS 578T breast 99.6% | NCI/ADR-RES ovarian 104% | T-47D breast 100% | MDA-MB-435 melanoma 106% | SW-620 colon 109% | MCF7 breast 95.8% | HCT-116 colon 108% | HCC-2998 colon 98% | KM12 colon 106%

CCOc1ccccc1NC(=O)CCl
inactive: SR leukemia 74.8% | RPMI-8226 leukemia 88.8% | OVCAR-8 ovarian 86.9% | OVCAR-5 ovarian 124% | OVCAR-4 ovarian 45.9% | SK-OV-3 ovarian 109% | OVCAR-3 ovarian 95.4% | HS 578T breast 94.9% | NCI/ADR-RES ovarian 106% | T-47D breast 75.3% | MDA-MB-435 melanoma 83.9% | SW-620 colon 98.4% | MCF7 breast 46.6% | HCT-116 colon 75.8% | HCC-2998 colon 110%
active: IGROV1 ovarian -12%

CN(CCCN(C)CCC1CCCCC1)CCC1CCCCC1
active: SR leukemia -36.3% | MDA-MB-435 melanoma -26.1% | MCF7 breast -47.4% | HCC-2998 colon -30.1%
inactive: RPMI-8226 leukemia 43.6% | OVCAR-8 ovarian 67.6% | OVCAR-5 ovarian 56.4% | OVCAR-4 ovarian 59.1% | SK-OV-3 ovarian 58.9% | IGROV1 ovarian 66.6% | OVCAR-3 ovarian 73.9% | HS 578T breast 51.2% | NCI/ADR-RES ovarian 62% | T-47D breast 17.9% | SW-620 colon 75.2% | HCT-116 colon 47.2% | KM12 colon 46.7%

O=S(Cc1ccccc1)/C(=C/NC(=S)Nc1ccccc1)c1ccccc1 (stereo not given)
inactive: SR leukemia 88.4% | RPMI-8226 leukemia 103% | OVCAR-8 ovarian 107% | OVCAR-5 ovarian 99% | OVCAR-4 ovarian 98.3% | SK-OV-3 ovarian 91.4% | IGROV1 ovarian 97.6% | OVCAR-3 ovarian 105% | HS 578T breast 114% | NCI/ADR-RES ovarian 98.4% | T-47D breast 90.2% | MDA-MB-435 melanoma 104% | SW-620 colon 104% | MCF7 breast 102% | HCT-116 colon 91.1% | HCC-2998 colon 102% | KM12 colon 99%

O=Cc1c(O)c2ccccc2[nH]c1=O
inactive: SR leukemia 114% | RPMI-8226 leukemia 109% | OVCAR-8 ovarian 95.1% | OVCAR-5 ovarian 98.5% | OVCAR-4 ovarian 106% | SK-OV-3 ovarian 105% | IGROV1 ovarian 104% | OVCAR-3 ovarian 134% | HS 578T breast 106% | NCI/ADR-RES ovarian 104% | T-47D breast 106% | MDA-MB-435 melanoma 118% | SW-620 colon 93.8% | MCF7 breast 95.7% | HCT-116 colon 89.4% | KM12 colon 139%

CC(=O)c1ccc(C)cc1
inactive: SR leukemia 112% | RPMI-8226 leukemia 113% | OVCAR-8 ovarian 108% | OVCAR-5 ovarian 104% | OVCAR-4 ovarian 112% | SK-OV-3 ovarian 121% | IGROV1 ovarian 98.1% | OVCAR-3 ovarian 111% | HS 578T breast 94.9% | NCI/ADR-RES ovarian 106% | T-47D breast 120% | MDA-MB-435 melanoma 112% | SW-620 colon 106% | MCF7 breast 100% | HCT-116 colon 105% | HCC-2998 colon 105% | KM12 colon 106%

CCOC(=O)c1ccc(Nc2sc(C(=O)c3ccc(Br)cc3)c(N)c2C#N)cc1
active: OVCAR-3 ovarian -6.38% | MDA-MB-435 melanoma -61.9%
inactive: SR leukemia 18.6% | RPMI-8226 leukemia 18.7% | OVCAR-8 ovarian 29.6% | OVCAR-5 ovarian 46.8% | OVCAR-4 ovarian 70.5% | SK-OV-3 ovarian 11.7% | IGROV1 ovarian 31.3% | HS 578T breast 20.8% | NCI/ADR-RES ovarian 22% | T-47D breast 28% | SW-620 colon 25.6% | HCT-116 colon 26.9% | HCC-2998 colon 66.1% | KM12 colon 21.7%

O=C(CCl)Oc1ccc([N+](=O)[O-])cc1
inactive: SR leukemia 102% | RPMI-8226 leukemia 103% | OVCAR-8 ovarian 102% | OVCAR-5 ovarian 107% | OVCAR-4 ovarian 106% | SK-OV-3 ovarian 133% | IGROV1 ovarian 106% | OVCAR-3 ovarian 121% | HS 578T breast 128% | NCI/ADR-RES ovarian 105% | T-47D breast 105% | MDA-MB-435 melanoma 107% | MCF7 breast 99.5% | HCT-116 colon 110% | HCC-2998 colon 102% | KM12 colon 107%

CC(CCC#N)(CCC#N)C(=O)c1ccccc1
inactive: SR leukemia 104% | RPMI-8226 leukemia 101% | OVCAR-8 ovarian 105% | OVCAR-5 ovarian 109% | OVCAR-4 ovarian 90% | SK-OV-3 ovarian 115% | IGROV1 ovarian 125% | OVCAR-3 ovarian 123% | HS 578T breast 97.8% | NCI/ADR-RES ovarian 106% | T-47D breast 93.8% | MDA-MB-435 melanoma 107% | SW-620 colon 103% | MCF7 breast 95.9% | HCT-116 colon 112% | HCC-2998 colon 101% | KM12 colon 108%
